Assay outcomes deposited in PubChem BioAssay by National Center for Advancing Translational Sciences (NCATS).
FEN1 inhibitor = qHTS Assay for the Inhibitors of Human Flap endonuclease 1 (FEN1); P39748; Recombinant FEN1 flap cleavage, fluorescence, 15 min; Potency, µM (top dose mostly 114 µM), inactives show at the top dose activity change, negative = inhibition, usual class: inhibitors; 0.35% of 390,000 active; further: potency means the concentration at half of the fitted maximal effect; on the % scale 0 is the no-effect control and ±100 the full control effect; nearly all actives have a fitted effect of over 65% in size
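FEN1 at 10 nM preincubated with compounds 15 min at room temperature, then flap DNA substrate added at 50 nM final. Signal read at 0 and 15 min; concentration-response fitted with four-parameter Hill equation.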
WRN helicase inh = qHTS for Inhibitors of WRN Helicase | WRN helicase unwinding, fluorescent forked duplex, kinetic | AID 651768, 2012 | 0.46% of 360,000 active | Bifunctional 3'-5' exonuclease/ATP-dependent helicase WRN (Homo sapiens), Q14191 | Potency, µM (series often up to 114 µM), without a hit: at the highest dose activity change, negative = inhibition, hits mostly inhibitors; further: potency means the concentration at half of the fitted maximal effect; on the % scale 0 is the no-effect control and ±100 the full control effect; nearly all actives have a fitted effect of over 55% in size
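Enzyme (20 nM final) and test compound sit together 15 min at room temperature before substrate addition. Substrate is a single-forked duplex oligonucleotide (100 nM) labelled with fluorophore and quencher, with 2 mM ATP; helicase unwinding raises red fluorescence, read kinetically.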
PGK inhibitor = qHTS Assay to Find Inhibitors of Phosphoglycerate Kinase. Phosphoglycerate kinase, glycosomal (Trypanosoma brucei brucei), P07378. PGK/GAPDH coupled, Kinase-Glo luminescence, 60 min. Potency, µM (series often up to 57.5 µM), for inactives: top-dose activity change, negative = inhibition, hits mostly inhibitors. 0.043% of 380,000 active. AID 602233, 2012; further: potency means the concentration at half of the fitted maximal effect; on the % scale 0 is the no-effect control and ±100 the full control effect; nearly all actives have a fitted effect of over 60% in size
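Luminescent ATP detection (Kinase-Glo Plus) follows a 60-minute room-temperature incubation, with wells lacking PGK as controls. Buffer: 100 mM TEA (pH 7.6), 5 mM MgCl2, 0.01% Tween-20. Coupling enzyme GAPDH (100 nM final) supplies unstable 1,3-BPG in-well.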
GRP78 ERSR act = qHTS for Inducers of the Endoplasmic Reticulum Stress Response (ERSR) in Human Glioma: qHTS | 0.02% of 420,000 active | Potency, µM, without a hit: at the top dose activation, usual class: activators | AID 602332, 2012 | U87-MG GRP78 promoter luciferase reporter, 16 h; further: potency means the concentration at half of the fitted maximal effect; series mostly up to about 76 µM; % of control where 0% means no effect; nearly all actives have a fitted effect of over 35% in size
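ERSR induction read as luciferase luminescence (Bright-Glo, 10 min at room temperature) in stably transfected human U87-MG glioma cells exposed to compounds for 16 h, using GRP78 as sensor.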
Pin1 inhibitor = qHTS Assay to Find Inhibitors of Pin1; AID 504891, 2011; Pin1 FP peptide displacement, HiFluor488, 10 min; 0.009% of 390,000 active; Potency, µM (highest dose often 115 µM), for the others: top-dose activity, negative = inhibition, usual class: inhibitors; Peptidyl-prolyl cis-trans isomerase NIMA-interacting 1 (Homo sapiens), Q13526; active means well fitted inhibition curve with a large enough effect in the polarisation, with a control signal flat, not every such curve was filed as active; inconclusive means small, poorly fitted or top-dose-only effect, or effect the other way, or a change in a side signal; inactive means no such curve, though single readings can be large or run the other way; the % refers to the polarisation; further: potency means the concentration at half of the fitted maximal effect; on the % scale 0 is the no-effect control and ±100 the full control effect
PI5P4Ka inh = qHTS for Inhibitors of phosphatidylinositol 5-phosphate 4-kinase (PI5P4K); PI5P4Kalpha enzyme, ADP-Glo luminescence, 60 min; hits give low values; max response, %; 1.2% of 330,000 active; AID 652105, 2013; active means max response of -50% or lower; inconclusive means between -30% and -50%; inactive means -30% or higher; further: value at the top dose of about 77 µM; on the % scale 0 is the no-effect control and ±100 the full control effect
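qHTS, 1536-well: enzyme/substrate mix, compound by pin tool, 5 microM ATP final; RT 60 min; ADP-Glo reagents 1 (45 min) then 2 (30 min); luminescence.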
* hit, by the source's call; [ ] = dose if it differs, or a comment. This is a sample that favours compounds with a hit; in the whole collection about 1.3% have one here. Unless noted, the call rests on the fitted dose curve; in most records, active means well fitted curve in the direction sought with a large enough effect; inconclusive means small, poorly fitted or top-dose-only effect, or another doubt; inactive means no such curve, though single readings can be large; an effect the other way counts as inactive or inconclusive.

O=C(O)c1ccc2c(c1)-c1cc(C(=O)O)ccc1S2(=O)=O was read as FEN1 inhibitor -8.2%, WRN helicase inh 11.0%, PGK inhibitor inactive, GRP78 ERSR act -4.4%, Pin1 inhibitor -9.9% and PI5P4Ka inh -73.5*.
Screening COc1ccc2cc(C(=O)NCc3ccccc3)c(=Nc3ccc(C(=O)O)cc3)oc2c1 returned FEN1 inhibitor 10.7%, WRN helicase inh -8.1%, PGK inhibitor 2.7%, GRP78 ERSR act -3.4%, Pin1 inhibitor 5.3% and PI5P4Ka inh 0.2.
`COc1ccccc1C(=O)N[C@@H]1c2ccccc2C2(CCN(Cc3ccc4c(c3)OCO4)CC2)[C@H]1O` gave GRP78 ERSR act -1.3%.
`CCc1ccc2nc(N3C(=O)C(O)=C(C(=O)c4ccco4)C3c3cccs3)sc2c1` (stereo not given) gave FEN1 inhibitor -6.3%, WRN helicase inh 15.8%, PGK inhibitor -0.4%, GRP78 ERSR act 1.9%, Pin1 inhibitor -9.9% and PI5P4Ka inh -58.7*.
O=C(O)c1cc(NN=Nc2cccc([N+](=O)[O-])c2)cc([N+](=O)[O-])c1 was read as FEN1 inhibitor -14.0%, WRN helicase inh -10.5%, PGK inhibitor -4.2%, GRP78 ERSR act 17.3%, Pin1 inhibitor -7.0% and PI5P4Ka inh inconclusive.
For COc1ccc(-c2ccc3ncnc(NCc4nc(C)cs4)c3c2)cc1OC the results were Pin1 inhibitor -2.9%.
`Nc1c(C(=O)Nc2ccc(Br)cc2)sc2nc(-c3ccco3)ccc12` gave FEN1 inhibitor -10.9%, WRN helicase inh -20.5%, PGK inhibitor -0.6%, GRP78 ERSR act 11.8%, Pin1 inhibitor inconclusive and PI5P4Ka inh inconclusive.
C#CCNC(=O)C1=C[C@H](c2ccc(C#C)cc2)C[C@H](OCc2ccc(CO)cc2)O1 was read as FEN1 inhibitor 0.0%, WRN helicase inh -12.0%, PGK inhibitor 2.4%, GRP78 ERSR act 1.3%, Pin1 inhibitor 20.3% and PI5P4Ka inh -58.6*.
For Clc1ccc(-n2cccc2CN2CCOc3ccc(CN4CCOCC4)cc3C2)nc1 the results were GRP78 ERSR act -0.8%.
C[C@@H]1O[C@@]2(CS1)CN1CCC2CC1 was read as GRP78 ERSR act -4.5%.
For CCN1CCN(Cc2ccc(NC(=O)c3ccc(C)c(NC(=O)c4cccc5[nH]ccc45)c3)cc2C(F)(F)F)CC1 the results were FEN1 inhibitor 1.8%, WRN helicase inh 4.7%, PGK inhibitor 2.1%, GRP78 ERSR act -5.1%, Pin1 inhibitor 25.9% and PI5P4Ka inh -11.6.
`CC1CCN(S(=O)(=O)c2ccc3c(c2)CCC(=O)N3CC(=O)Nc2cccc(C#N)c2)CC1` gave FEN1 inhibitor 5.7%, PGK inhibitor 14.1µM*, GRP78 ERSR act 0.2% and Pin1 inhibitor inconclusive.
Screening CCN(CC)c1ccc(C=C2C(=O)OC3(CCCC3)OC2=O)cc1 returned FEN1 inhibitor -9.6%, WRN helicase inh 50.1µM*, PGK inhibitor 4.5%, GRP78 ERSR act -1.9%, Pin1 inhibitor 40.1% and PI5P4Ka inh -6.6.
CN1CCN(C(c2ccc(Cl)cc2)c2cc(Cl)c3cccnc3c2O)CC1 (stereo not given) was read as FEN1 inhibitor inconclusive, WRN helicase inh -14.8%, PGK inhibitor -8.4%, GRP78 ERSR act -7.4%, Pin1 inhibitor 4.8% and PI5P4Ka inh -62.5*.
For COc1ccc2c(c1)-c1nc(-n3ncc(C(=O)N(C)C(C)c4ccon4)c3C3CC3)ncc1CC2 (stereo not given) the results were GRP78 ERSR act -3.1%.
Cc1ccc(-c2nnc(N3CCC(C(N)=O)CC3)s2)cc1 was read as Pin1 inhibitor -7.8%.
O=C1CCc2cc(S(=O)(=O)Nc3cccc(Br)c3)ccc2N1 was read as Pin1 inhibitor -2.4%.
N#CCC(=O)Nc1ccc(C(=O)OCC(=O)NC(=O)NCc2ccco2)cc1 was read as FEN1 inhibitor 2.8%, WRN helicase inh -35.8%, PGK inhibitor 5.1%, GRP78 ERSR act -0.1%, Pin1 inhibitor inconclusive and PI5P4Ka inh -54.9*.
Screening Nc1cc(C(=O)O)c(N)c2c1C(=O)c1ccccc1C2=O returned FEN1 inhibitor 35.5µM*, WRN helicase inh inconclusive, PGK inhibitor inconclusive, GRP78 ERSR act -11.6%, Pin1 inhibitor inconclusive and PI5P4Ka inh -83.0*.
For O=C(NCCc1nnc2n1CCN(Cc1ccc3c(c1)CCO3)CC2)c1ccco1 the results were GRP78 ERSR act -7.5%.
For CS(=O)(=O)c1cc([N+](=O)[O-])c(Sc2nc3ccccc3[nH]2)c([N+](=O)[O-])c1 the results were FEN1 inhibitor -15.6%, WRN helicase inh 56.2µM*, PGK inhibitor 3.9%, GRP78 ERSR act -11.4% and Pin1 inhibitor 2.4%.
Screening COc1ccc2c(c1)CCc1cnc(-n3ncc(C(=O)NC4CCOC4)c3C3CC3)nc1-2 (stereo not given) returned GRP78 ERSR act -2.9%.
For Cn1c(N=Nc2ccc(N3CCOCC3)cc2)[n+](C)c2ccccc21 the results were FEN1 inhibitor 56.2µM*, WRN helicase inh 44.7µM*, PGK inhibitor inconclusive, GRP78 ERSR act 15.6%, Pin1 inhibitor -2.9% and PI5P4Ka inh inconclusive.
`Cc1ccc(C2C(C#N)=C(N)SC(N)=C2C#N)cc1` gave FEN1 inhibitor -4.8%, WRN helicase inh -29.1%, PGK inhibitor 20.4%, GRP78 ERSR act -5.0%, Pin1 inhibitor inconclusive and PI5P4Ka inh -85.0*.
For C=C(C)C(=O)Nc1ccc2c(c1)OCCOCCOCCO2 the results were FEN1 inhibitor inconclusive, WRN helicase inh inconclusive, PGK inhibitor inconclusive, GRP78 ERSR act 0.0% and PI5P4Ka inh -73.8*.
O=S(=O)(c1ccc(F)c(F)c1)N1CCCc2ccccc21 was read as FEN1 inhibitor -3.1%, WRN helicase inh 1.5%, PGK inhibitor -8.1%, GRP78 ERSR act -6.2%, Pin1 inhibitor 2.2% and PI5P4Ka inh 1.0.
For Cc1ccc(NC(=O)CN2C(=O)CSC2=O)cc1 the results were FEN1 inhibitor 11.7%, WRN helicase inh -4.4%, PGK inhibitor -9.2%, GRP78 ERSR act -3.9%, Pin1 inhibitor -3.1% and PI5P4Ka inh -0.5.
